Results reported in PubChem BioAssay AID1645853 (Buhrlage Lab, Dana-Farber Cancer Institute and Novartis …, 2021).
In all, about 47,000 compounds went through this assay and about 2,000 (4.3%) were called active. The full list was thinned out, with actives kept by preference. A number with no mark means an inactive call. No stated cut-off is given here; in the data, active means inhibition above about 30%; inactive means the rest.

Each compound was assayed against Ubiquitin carboxyl-terminal hydrolase 8 (Homo sapiens) (UniProt P40818) (assay: inhibitors of human USP8 deubiquitinase (AID 1645853)). Conditions: purified USP8, Ub-rhodamine cleavage fluorescence, 30 min; at 20 µM; active compounds read high.
Chain of Ubiquitin carboxyl-terminal hydrolase 8 (Homo sapiens) (P40818 whole entry, looked up): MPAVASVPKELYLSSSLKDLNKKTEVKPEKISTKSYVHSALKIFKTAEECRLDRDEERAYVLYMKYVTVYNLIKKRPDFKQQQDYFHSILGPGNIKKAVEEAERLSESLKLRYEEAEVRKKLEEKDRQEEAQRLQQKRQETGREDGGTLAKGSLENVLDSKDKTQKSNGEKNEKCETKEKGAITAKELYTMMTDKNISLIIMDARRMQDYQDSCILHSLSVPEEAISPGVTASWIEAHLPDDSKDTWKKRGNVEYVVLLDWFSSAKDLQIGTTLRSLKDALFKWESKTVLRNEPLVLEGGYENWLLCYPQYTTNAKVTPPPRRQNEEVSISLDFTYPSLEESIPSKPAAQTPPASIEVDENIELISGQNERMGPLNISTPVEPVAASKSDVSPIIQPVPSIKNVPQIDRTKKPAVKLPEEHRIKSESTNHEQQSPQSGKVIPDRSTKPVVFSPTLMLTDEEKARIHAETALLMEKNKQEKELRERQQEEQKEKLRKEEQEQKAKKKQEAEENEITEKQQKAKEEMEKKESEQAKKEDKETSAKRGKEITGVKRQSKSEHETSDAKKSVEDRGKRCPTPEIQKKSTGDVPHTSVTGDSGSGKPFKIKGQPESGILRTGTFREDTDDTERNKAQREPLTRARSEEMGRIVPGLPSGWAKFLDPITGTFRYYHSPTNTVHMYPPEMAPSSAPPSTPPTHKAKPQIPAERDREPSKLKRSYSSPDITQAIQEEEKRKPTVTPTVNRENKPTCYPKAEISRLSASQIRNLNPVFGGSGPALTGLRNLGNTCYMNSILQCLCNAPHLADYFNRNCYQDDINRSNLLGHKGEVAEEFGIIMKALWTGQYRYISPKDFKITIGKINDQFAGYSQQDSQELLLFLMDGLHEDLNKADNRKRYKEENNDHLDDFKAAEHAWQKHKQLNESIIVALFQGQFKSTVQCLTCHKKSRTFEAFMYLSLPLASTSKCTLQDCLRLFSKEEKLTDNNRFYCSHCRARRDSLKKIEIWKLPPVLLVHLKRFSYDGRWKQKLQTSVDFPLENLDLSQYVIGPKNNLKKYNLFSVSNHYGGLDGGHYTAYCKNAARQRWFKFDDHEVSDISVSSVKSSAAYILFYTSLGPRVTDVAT
For `COc1ccc(-c2c(C)noc2C)cc1S(=O)(=O)NC1CCCC1`, the inhibition was -9.12%. Work on `c1cnc(Nc2cnc(C3CCCN(Cc4cnc[nH]4)C3)cn2)cn1` (stereo unspecified) yielded an inhibition of -10.5%. For `CNC(=O)N1C[C@H]2C[C@H](C(=O)Nc3ccc4c(c3)OCO4)[C@@H](C1)O2`, the inhibition was 37% (active). With `CCOc1ccc2c(c1)c(=O)c(C(=O)c1ccccc1)cn2CC(=O)Nc1ccc(OC)cc1` the inhibition was 93.8% (active). `CN1[C@@H](CCC(=O)N2CCOCC2)CNC(=O)[C@@H]2[C@H]1CCN2C1CCCCC1` showed an inhibition of 2.93%. Work on `Cc1nn(-c2ccccc2)c2[nH]c(=O)c(C#N)c(-c3ccco3)c12` yielded an inhibition of 10.2%. `O=C(NCc1ccccc1)c1c(O)c2cnn(Cc3ccccc3)c2[nH]c1=O` showed an inhibition of 0.46%. Compound `Cc1ccc(CC(=O)N2CCN(C(=O)c3cc(-c4ccccn4)n[nH]3)CC2)cc1` has an inhibition of -164%. Work on `CC(C)(C)n1nc(C2CC2)c(Br)c1NC(=O)c1ccccc1F` yielded an inhibition of 20.5%. Compound `COc1ccc(NC(=O)CS(=O)(=O)c2cn(CC(=O)N3CCCC3)c3ccccc23)cc1` has an inhibition of -8.78%. `COc1cccc(CNC(=O)c2cc3c(=O)n(C)ccc3n2C)c1` showed an inhibition of -1.58%. In the case of `N#Cc1ccc(NC(=O)Nc2cccn(Cc3ccccc3F)c2=O)cc1`, the inhibition is reported as 96.4% (active). Work on `CC(C)NC(=O)c1cccc(-n2cnnn2)c1` yielded an inhibition of -259%. `O=C(CSc1ncn[nH]1)NCc1ccc2c(c1)OCO2` gave an inhibition of 19.2%. Work on `CN1C(=O)C(C)(C)COc2ccc(NS(=O)(=O)c3ccccc3Cl)cc21` yielded an inhibition of 0.668%. Compound `O=C1NC(c2ccccc2)=N/C1=C/c1ccc(F)cc1` has an inhibition of -0.962%. `O=C(C1CCCCC1)N1CCN(c2ncnc3c2nnn3Cc2ccccc2)CC1` gave an inhibition of 6.37%. `Cc1ccc(CNC(=O)c2nc(-c3cn(-c4ccc(Br)cc4)nc3C)no2)o1` gave an inhibition of 13.8%. With `O=C(Cc1ccc(Cl)cc1)NCC(=O)Nc1nc2ccccc2[nH]1` the inhibition was -1.55%. For `Cc1nc(-n2[nH]c(C)c(CC(=O)N3CCOCC3)c2=O)sc1C`, the inhibition was 8.41%. For `Cc1ccc(Nc2nc(O)c(CC(=O)Nc3ccc(C(C)C)cc3)s2)cc1C`, the inhibition was -0.936%. For `Cc1cc(C)c2nc3c(cc2c1)CN(Cc1ccco1)C(=O)O3`, the inhibition was 75.7% (active). In the case of `Cc1ccc(NCc2cc3c(C)nn(-c4ccccc4)c3[nH]c2=O)cc1C`, the inhibition is reported as 76.5% (active). `COc1cc(C(=O)Nc2ccc(-c3nc4cnccc4o3)cc2)cc(OC)c1OC` was tested, and the inhibition was -3.3%. Compound `CC(=O)c1ccc(NC(=O)Cn2c(=O)n(-c3ccccc3)c3ncccc32)cc1` has an inhibition of 10.4%. `CC1CCN(C(=O)c2ncn3c2CN(C)S(=O)(=O)c2ccccc2-3)CC1` was tested, and the inhibition was 6.05%. In the case of `O=C(Nc1ccccc1F)NC1CCCN(c2cc(-c3ccncc3)[nH]n2)C1` (stereo unspecified), the inhibition is reported as -92%. Compound `COc1ccccc1CN1C(=O)c2cc3occc3n2CC1(C)C(=O)NC1CCCCC1` (stereo unspecified) has an inhibition of 13.4%. Work on `COc1ccc2nc3c(cc2c1)CN(Cc1ccccc1)C(=O)O3` yielded an inhibition of 20.1%. In the case of `Oc1cccc2nc3c(O)cccc3nc12`, the inhibition is reported as 94.4% (active). For `COc1ccc(CCNC(=O)CCCn2c(=O)c3ccccc3n(CC(=O)OCc3ccccc3)c2=O)cc1OC`, the inhibition was 1.77%. `CSCCC(NC(=O)C1CCCC1)c1nc2ccccc2[nH]1` (stereo unspecified) gave an inhibition of -5.64%. Work on `CN1CC(c2nc3ccccc3n2Cc2ccccc2)CC1=O` (stereo unspecified) yielded an inhibition of -1.18%. With `CCCc1noc(-c2ccc(-n3ncc(C(=O)N4CCOCC4)c3C)nc2)n1` the inhibition was 0.113%. With `CCN1C(=O)c2ccccc2Sc2ccc(C(=O)NCc3ccc(OC)cc3OC)cc21` the inhibition was 4.79%. In the case of `COc1cccc(-n2c(=O)[nH]c3c(C(N)=O)nc(-c4ccccn4)nc32)c1`, the inhibition is reported as -282%. Work on `CC(C)C(=O)N1[C@@H](c2ccccc2)C[C@@H]2NC(=O)CCC[C@H]21` yielded an inhibition of 1.29%. For `Cc1nn(CC(=O)c2cc(C)n(-c3ccc4c(c3)OCO4)c2C)c(C)c1[N+](=O)[O-]`, the inhibition was 58.8% (active). Work on `COc1ccc(C(=O)N2CCC(Cc3nc(-c4cnccn4)no3)CC2)cc1` yielded an inhibition of 6%. For `COc1ccc(CC(=O)Nc2ccc3c(c2)CCC3)cc1S(=O)(=O)N1CCOCC1`, the inhibition was 0.366%. `CC(c1ccccc1)n1c(CCCNC(=O)C2CCCCC2)nc2ccccc21` (stereo unspecified) showed an inhibition of -8.43%. With `O=C(Nc1cccc2ccccc12)N1CCN(Cc2ccc3c(c2)OCO3)CC1` the inhibition was 61.7% (active). In the case of `COc1cccc(C2C(C(=O)Nc3ccccc3C)=C(C)Nc3ncnn32)c1OCc1ccccc1` (stereo unspecified), the inhibition is reported as -22.6%. With `COCCNC(=O)c1ccc2nnc3ncn(C(C)C)c3c2c1` the inhibition was -31.7%. `CCC(C)[C@H](NC(=O)[C@@H]1Cc2c([nH]c3ccccc23)C2c3ccccc3C(=O)N21)C(=O)NCCc1ccccc1` (stereo partly specified) was tested, and the inhibition was -10.4%. `COc1cc(-c2nc3c4cnn(-c5ccccc5)c4ncn3n2)cc(OC)c1OC` gave an inhibition of -3.12%. For `Cc1cc(=O)n(CC(=O)Nc2ccc3c(c2)OCO3)c2c1c(-c1ccccc1)nn2-c1ccccc1`, the inhibition was 67.9% (active). `CCN(C)C(=O)c1cc(-c2ccn(-c3ccccc3)n2)n2ccccc12` showed an inhibition of -39.1%. For `CCCCCCSc1ncnc2c1sc1nc(-c3ccccc3)c3c(c12)CC(C)(C)OC3`, the inhibition was -5.24%. For `Cc1cc(-c2nnc(SCC(=O)Nc3ccc(Br)c(C)c3)n2N)n[nH]1`, the inhibition was 31% (active). `Cc1[nH]c(C)c(S(=O)(=O)NC2CC2)c1-c1nc(C2CC2)no1` showed an inhibition of -17.3%. `Cc1ccc(S(=O)(=O)Oc2cccnc2)c(C)c1F` was tested, and the inhibition was 10.5%. With `Cc1ccc(-c2nn(-c3ccccc3)cc2CNCc2cccnc2)cc1` the inhibition was -268%. For `COc1ccc(-c2noc(-c3cccc(OCC(=O)NC(C)C)c3)n2)cc1`, the inhibition was -16.3%. Work on `CS(=O)(=O)c1ccc(CN2CCC3(C/C=C/Cc4ccccc4OCC(=O)NC3)CC2)cc1` yielded an inhibition of -3.81%. With `Cc1ccc(NC(=O)Cc2sc(Nc3ccc(C)cc3)nc2O)cc1` the inhibition was 35.4% (active).
